PubChem BioAssay AID2642 (Johns Hopkins Ion Channel Center, 2010)
In all, about 310,000 compounds went through this assay and about 3,900 (1.3%) were called active.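 Rule for the calls: active = compounds whose thallium flux B-score, printed positive for inhibition, exceeds three library SD while starting fluorescence stays within three; inactive = the rest.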 What follows is part of a selection rich in actives, with near analogues and random picks from the rest.

Molecular target: Potassium voltage-gated channel subfamily KQT member 1 (Homo sapiens) (UniProt P51787)
Sequence (P51787 whole entry, looked up): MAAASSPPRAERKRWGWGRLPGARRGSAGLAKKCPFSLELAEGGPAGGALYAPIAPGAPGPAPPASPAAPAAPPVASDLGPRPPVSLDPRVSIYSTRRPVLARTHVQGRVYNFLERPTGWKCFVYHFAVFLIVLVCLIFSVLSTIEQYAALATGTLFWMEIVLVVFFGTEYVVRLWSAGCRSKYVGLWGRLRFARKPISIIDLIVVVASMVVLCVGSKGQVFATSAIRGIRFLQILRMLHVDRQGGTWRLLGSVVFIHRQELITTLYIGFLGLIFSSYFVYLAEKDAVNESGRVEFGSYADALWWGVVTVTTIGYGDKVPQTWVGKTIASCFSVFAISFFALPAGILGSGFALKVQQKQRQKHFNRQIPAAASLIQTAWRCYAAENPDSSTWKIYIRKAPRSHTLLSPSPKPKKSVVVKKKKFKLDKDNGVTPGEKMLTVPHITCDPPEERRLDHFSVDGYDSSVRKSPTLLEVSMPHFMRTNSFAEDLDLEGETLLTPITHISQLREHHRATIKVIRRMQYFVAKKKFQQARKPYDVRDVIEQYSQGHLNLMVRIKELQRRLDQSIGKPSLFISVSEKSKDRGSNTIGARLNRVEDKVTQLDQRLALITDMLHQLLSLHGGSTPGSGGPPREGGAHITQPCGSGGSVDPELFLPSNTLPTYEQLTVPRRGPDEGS
Assay: inhibitors of human KCNQ1 channel, primary screen, cell-based, thallium flux, high-throughput (AID 2642);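 note: channel opened by potassium depolarization with thallium stimulus after 20 min compound exposure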
Conditions: CHO-K1 KCNQ1, FluxOR thallium flux fluorescence, at 10 µM; active compounds read high

| SMILES | B-score |
| --- | --- |
| Cc1cc(Cl)ccc1NC(=S)NCCCN1CCCC1=O | inactive |
| CCOc1ccc(CN(Cc2ccco2)C(c2cccs2)c2nnnn2C(C)(C)C)cc1 (stereo not drawn) | 7 (active) |
| O=C(Nc1cccc(S(=O)(=O)Nc2ccc(Cl)cc2)c1)c1ccc2c(c1)OCCO2 | inactive |
| S=C(NCc1ccco1)Nc1ccc2c(c1)OCCO2 | inactive |
| CCC(C(=O)OCC(=O)Nc1ccc(C(=O)Nc2ccc(OC)cc2)cc1)c1ccccc1 (stereo not drawn) | inactive |
| CCCc1cc(=O)[nH]c(SCC(=O)Nc2sc3c(c2C#N)CCCC3)n1 | inactive |
| Cc1cccc(N2CCN(C(c3ccccc3)c3nnnn3CC3CCCO3)CC2)c1C (stereo not drawn) | 6 (active) |
| CCN(C(=O)COc1ccc(C(=O)c2ccccc2)cc1)c1ccccc1 | inactive |
| Cc1nc(C(=O)N2CCCC(C(=O)c3ccc(Cl)cc3)C2)cs1 (stereo not drawn) | inactive |
| Cc1ccc(CNC(=O)CSc2nnc3c(n2)[nH]c2ccc(F)cc23)cc1 | inactive |
| CNC(=O)c1ccsc1NC(=O)c1ccc(S(=O)(=O)N2CCc3ccccc32)cc1 | 7 (active) |
| Cc1nn(CC(=O)NCCc2ccccc2)c(=O)c2cc3occc3n12 | inactive |
| O=C(c1cc(COc2ccc(F)c(F)c2)on1)N1CCOCC1 | inactive |
| COc1ccc(OC)c2[nH]c(=O)c(CCNC(=O)C(=O)c3c[nH]c4ccccc34)cc12 | inactive |
| CCOC(=O)c1cnc(COc2ccccc2Cl)[nH]c1=O | inactive |
| O=C(CCC(=O)c1cccs1)Nc1nc2ccccc2s1 | inactive |
| Fc1cc(Br)ccc1NC(=S)Nc1cccnc1 | 7 (active) |
| COc1ccc(OC)c(S(=O)(=O)NCCC(C)C)c1 | inactive |
| CCOC(=O)c1cnc(-n2nc(C)cc2C)nc1NNc1cc(C)nc(-c2ccccc2)n1 | inactive |
| O=C1c2ccccc2C(=O)c2c1cccc2N1CCN(C/C=C/c2ccccc2)CC1 | inactive |
| S=C(NCCCc1ccccc1)Nc1ccc(Br)cc1 | 7 (active) |
| O=C(Nc1nnc(S(=O)(=O)N2CCCCCC2)s1)c1cccc(Br)c1 | 7 (active) |
| Cc1nnc2n1N=C(c1ccc3c(c1)NC(=O)CO3)CS2 | inactive |
